# Shown are actives, neighbours in structure and some others; about 11% of the full set was active somewhere.
# BAZ2B inh = qHTS Assay for Inhibitors of BAZ2B; AlphaScreen BAZ2B-H3K14Ac peptide displacement; AID 504333, 2011; Bromodomain adjacent to zinc finger domain protein 2B (Homo sapiens), Q9UIF8; hit rate 4.4% among 360,000; Potency, µM (highest dose often 114 µM), for the others: at the highest dose activity change, negative = inhibition, actives largely listed as inhibitors; further: potency means the concentration at half of the fitted maximal effect; on the % scale 0 is the no-effect control and ±100 the full control effect; nearly all actives have a fitted effect of over 60% in size
# Target sequence (Q9UIF8 whole entry, looked up, the tested form may be a part): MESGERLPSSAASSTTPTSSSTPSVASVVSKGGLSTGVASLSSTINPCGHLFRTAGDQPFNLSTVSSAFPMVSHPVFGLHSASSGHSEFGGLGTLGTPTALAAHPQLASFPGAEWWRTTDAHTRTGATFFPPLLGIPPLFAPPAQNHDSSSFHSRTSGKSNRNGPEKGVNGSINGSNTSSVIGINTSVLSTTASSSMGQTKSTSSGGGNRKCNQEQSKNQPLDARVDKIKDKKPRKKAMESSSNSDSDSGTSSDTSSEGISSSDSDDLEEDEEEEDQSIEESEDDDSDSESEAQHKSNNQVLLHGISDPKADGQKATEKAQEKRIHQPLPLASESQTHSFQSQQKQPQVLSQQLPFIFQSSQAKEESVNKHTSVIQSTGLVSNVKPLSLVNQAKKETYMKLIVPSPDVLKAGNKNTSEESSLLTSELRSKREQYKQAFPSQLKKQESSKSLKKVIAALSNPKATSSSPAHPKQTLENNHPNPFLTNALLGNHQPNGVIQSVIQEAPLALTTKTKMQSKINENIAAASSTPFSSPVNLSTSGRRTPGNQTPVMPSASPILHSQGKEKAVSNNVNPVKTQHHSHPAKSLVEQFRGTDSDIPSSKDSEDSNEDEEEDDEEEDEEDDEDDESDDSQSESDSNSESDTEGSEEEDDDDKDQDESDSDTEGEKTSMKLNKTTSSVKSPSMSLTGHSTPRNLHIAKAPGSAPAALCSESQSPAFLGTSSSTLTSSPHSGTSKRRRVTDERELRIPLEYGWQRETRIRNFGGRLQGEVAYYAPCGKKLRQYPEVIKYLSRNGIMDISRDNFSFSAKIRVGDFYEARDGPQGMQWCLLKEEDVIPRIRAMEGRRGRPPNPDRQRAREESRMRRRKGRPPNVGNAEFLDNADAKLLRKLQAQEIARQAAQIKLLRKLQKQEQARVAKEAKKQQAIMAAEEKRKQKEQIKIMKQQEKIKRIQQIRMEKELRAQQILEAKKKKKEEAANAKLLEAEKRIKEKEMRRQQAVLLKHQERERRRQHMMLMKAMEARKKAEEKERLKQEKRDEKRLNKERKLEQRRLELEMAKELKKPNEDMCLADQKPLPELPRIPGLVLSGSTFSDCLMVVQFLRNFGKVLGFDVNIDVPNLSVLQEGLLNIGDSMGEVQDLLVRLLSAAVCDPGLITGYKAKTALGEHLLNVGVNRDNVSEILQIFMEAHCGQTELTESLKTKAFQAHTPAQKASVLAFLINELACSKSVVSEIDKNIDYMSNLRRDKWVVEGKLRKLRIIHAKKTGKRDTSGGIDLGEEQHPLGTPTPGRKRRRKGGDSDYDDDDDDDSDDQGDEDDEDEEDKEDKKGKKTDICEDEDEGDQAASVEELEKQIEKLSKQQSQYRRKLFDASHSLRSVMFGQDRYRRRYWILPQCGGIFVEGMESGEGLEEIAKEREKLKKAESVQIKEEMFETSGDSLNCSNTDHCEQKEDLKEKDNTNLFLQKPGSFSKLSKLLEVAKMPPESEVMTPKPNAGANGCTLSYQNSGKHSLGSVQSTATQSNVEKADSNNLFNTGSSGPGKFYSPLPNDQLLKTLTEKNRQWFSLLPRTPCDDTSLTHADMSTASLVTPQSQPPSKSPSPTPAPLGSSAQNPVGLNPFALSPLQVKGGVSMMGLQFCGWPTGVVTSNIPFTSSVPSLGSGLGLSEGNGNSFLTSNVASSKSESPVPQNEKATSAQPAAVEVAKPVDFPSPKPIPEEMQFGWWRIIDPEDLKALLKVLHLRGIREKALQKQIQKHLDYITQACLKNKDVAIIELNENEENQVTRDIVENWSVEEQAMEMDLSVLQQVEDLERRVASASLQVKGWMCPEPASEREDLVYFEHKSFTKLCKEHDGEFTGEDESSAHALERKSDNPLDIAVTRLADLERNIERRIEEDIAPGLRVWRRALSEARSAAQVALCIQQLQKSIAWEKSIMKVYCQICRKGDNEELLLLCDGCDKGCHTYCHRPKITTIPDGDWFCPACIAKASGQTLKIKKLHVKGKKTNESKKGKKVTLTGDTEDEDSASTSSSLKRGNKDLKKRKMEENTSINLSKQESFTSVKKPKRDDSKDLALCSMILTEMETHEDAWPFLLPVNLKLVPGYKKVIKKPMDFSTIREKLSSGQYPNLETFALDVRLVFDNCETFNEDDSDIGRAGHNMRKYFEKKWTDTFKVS
#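 Inhibition is scored as reduced AlphaScreen emission. The BAZ2B/b-H3(5-23)K14Ac complex (50 nM each) in PBS pH 7.4, 0.01% Tween-20 meets compound (up to 110 uM) for 30 min at RT before bead addition.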
# G9a inh = qHTS Assay for Inhibitors of Histone Lysine Methyltransferase G9a; hit rate 8.8% among 350,000; AID 504332, 2011; Potency, µM (titrated, usually from 102 µM), inactives show top-dose activity, negative = inhibition, most hits filed as inhibitors; Histone-lysine N-methyltransferase EHMT2 (Homo sapiens), Q96KQ7; G9a H3K9 monomethylation, AlphaScreen, 2 h; further: potency means the concentration at half of the fitted maximal effect; on the % scale 0 is the no-effect control and ±100 the full control effect; nearly all actives have a fitted effect of over 75% in size
#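 Quantitative HTS format: methyltransferase activity on a biotin-tagged H3K9 peptide is measured by AlphaScreen, using a rabbit anti-monomethyl-H3K9 antibody with streptavidin donor and anti-IgG acceptor beads. Final levels are 20 nM enzyme, 500 nM peptide, 20 uM SAM; 2 h RT.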
# HP1b binding inh = HTS for Inhibitors of HP1-beta Chromodomain Interactions with Methylated Histone Tails; Chromobox protein homolog 1 (Homo sapiens), P83916; AlphaScreen HP1-beta / biotin-H3K9me3 peptide binding; Potency, µM (top dose mostly 114 µM), without a hit: at the highest dose activity change, negative = inhibition, usual class: inhibitors; hit rate 0.56% among 390,000; further: potency means the concentration at half of the fitted maximal effect; nearly all actives have a fitted effect of over 70% in size
#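 Compound inhibition of the preformed complex between 50 nM HP1-beta and 50 nM biotinylated H3K9me3 peptide was read by AlphaScreen. Buffer was PBS pH 7.4 with 0.01% Tween-20. Incubations ran 30 min at room temperature, with 10 ug/mL donor/acceptor beads.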
# PI5P4Ka inh = qHTS for Inhibitors of phosphatidylinositol 5-phosphate 4-kinase (PI5P4K). hit rate 1.2% among 330,000. PI5P4Kalpha enzyme, ADP-Glo luminescence, 60 min; stronger effect = lower value. max response, %. AID 652105, 2013. Phosphatidylinositol 5-phosphate 4-kinase type-2 alpha (Homo sapiens), P48426; active means max response of -50% or lower; inconclusive means between -30% and -50%; inactive means -30% or higher; further: value at the top dose of about 77 µM; on the % scale 0 is the no-effect control and ±100 the full control effect
#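 PI5P4Kalpha ADP-Glo assay; 5 microM ATP final; 60 min RT reaction; HEPES pH 7.4/EGTA/CHAPS, 5% DMSO; controls lacking substrate or enzyme; luminescent end-point.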
# JMJD2A Tudor inh = qHTS Assay for Inhibitors of JMJD2A-Tudor Domain | Lysine-specific demethylase 4A (Homo sapiens), O75164 | AlphaScreen JMJD2A-Tudor / H3K4me3 peptide binding | Potency, µM (titrated, usually from 114 µM), for inactives: at the highest dose activity change, negative = inhibition, most hits filed as inhibitors | hit rate 4.4% among 390,000 | AID 504339, 2011; further: potency means the concentration at half of the fitted maximal effect; on the % scale 0 is the no-effect control and ±100 the full control effect; nearly all actives have a fitted effect of over 50% in size
# L3MBTL1 block = qHTS Assay for the Inhibitors of L3MBTL1 | Lethal(3)malignant brain tumor-like protein 1 (Homo sapiens), Q9Y468 | AlphaScreen L3MBTL1–H3K9me1 peptide binding | Potency, µM (titrated, usually from 57.1 µM), for inactives: at the highest dose activity, negative = inhibition, usual class: inhibitors | hit rate 0.66% among 230,000 | AID 485360, 2010; further: potency means the concentration at half of the fitted maximal effect; on the % scale 0 is the no-effect control and ±100 the full control effect; nearly all actives have a fitted effect of over 60% in size
#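 Displacement of a biotinylated histone H3(1-15) peptide monomethylated at Lys9 (75 nM) from L3MBTL1 (50 nM) was measured by AlphaScreen after a 30 min room-temperature compound incubation; cefsulodin titration served as intraplate control.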
# Starred values were filed as active, the others as inactive; ? = inconclusive; . = not tested or not shown; ! = not confirmed by another sample; [ ] = dose if it differs, or a comment. Unless noted, the call rests on the fitted dose curve; in most records, active means well fitted inhibition curve with a large enough effect; inconclusive means small, poorly fitted or top-dose-only effect; inactive means no such curve, though single readings can be large or run the other way.
SMILES,BAZ2B inh,G9a inh,HP1b binding inh,PI5P4Ka inh,JMJD2A Tudor inh,L3MBTL1 block
Cc1ccc(/C=N/N2CCN(Cc3ccccc3)CC2)s1,7.08µM*,39.9%[0.501 µM],?,1.2,50.1µM*,?
COc1ccc(/C=C/c2nc(C#N)c(NCCc3ccccc3)o2)cc1OC,-29.8%,-27.9%[59 µM],18.5%,.,6.9%,.
CCc1cccc(NC(=O)CSc2nnc(Cc3ccc(OC)cc3)c(=O)[nH]2)c1,9.5%,50.1µM*,5.5%,-4.9,2.8%,-5.1%
Cc1cc(-c2csc(NCc3ccccc3)n2)c(C)n1C,39.8µM*,8.91µM*,-14.7%,-54.7*,44.7µM*,-12.7%
N#C/C(=C(/O)CN1CCOCC1)c1nc(-c2ccccc2)cs1,?,-19.7%[59 µM],12.8%,.,?,-7.3%
CC1=C(C(=O)Nc2ccccc2Br)C2(CCC(C)CC2)OC1=O (stereo unspecified),-2.1%,-20.7%[59 µM],17.3%,.,-7.4%,.
COc1ccccc1NC(=S)N1CCCc2ccccc21,8.3%,6.2%,3.8%,-2.7,-22.6%,18.1%
COc1ccc(-c2cn3cccnc3n2)cc1NC(=O)Nc1ccc(Cl)cc1,-4.7%,6.7%[59 µM],8.6%[57 µM],.,-1.9%,.
Cc1ccc(NCN2C(=O)C3C4CCC(C4)C3C2=O)cc1 (stereo unspecified),2.8%,-3.1%,.,.,.,.
C/C(=N\Nc1nc2ccccc2[nH]1)c1ccc(Cl)s1,?,20µM*,-10.5%,-4.7,?,-9.3%
COC(=O)C1=C(C)N(c2ccc(C)c(C)c2)/C(=C/c2ccc(O)cc2)C1=O,0.9%,?,4.5%,3.9,-29.4%,.
CCCNC(=O)C1=CC(c2ccc3c(c2)OCO3)=NS(=O)(=O)N1C,-2.5%,-6.0%[59 µM],23.4%,.,-10.9%,.
CCOc1ccc(S(=O)(=O)Nc2cc(SCC(=O)O)c(O)c3ccccc23)cc1,50.1µM*,?,12.6µM*,?,22.4µM*,?
Cc1cc(NS(=O)(=O)c2ccc(NC(=S)NC(=O)c3ccc(Br)cc3)cc2)no1,-31.9%,?,-13.9%,-7.1,-31.7%,-1.1%
O=c1cc(-c2ccccc2F)[nH]c2cc3c(cc12)OCO3,.,-7.1%[59 µM],.,.,.,.
COc1ccccc1NCC(=O)N/N=C(\C)c1cccs1,?,39.2%[59 µM],?,-16.9,35.5µM*,.
Cc1ccc(C)c(OCCCC(=O)Nc2ccc(N3CCOCC3)cc2)c1,?,39.8µM*,.,.,.,?
N[C@H](Cc1ccccc1)C(=O)O,.,33.5%[59 µM],.,.,.,.
Cc1cc(C)n(-c2ncccc2[N+](=O)[O-])n1,-0.3%,.,2.9%,-3.2,-4.7%,15.0%
Cc1nc(NC(=O)c2ccccc2)sc1-c1csc(NCc2ccccc2)n1,?,39.8µM*,-12.1%,4.8,?,.
Cc1onc(-c2ccccc2)c1-c1n[nH]c(=S)n1-c1ccccc1,.,.,-20.8%,-5.7,63.1µM*,.
CC(C)c1ccc(NC(=O)CS(=O)(=O)c2cccc3nsnc23)cc1,-14.6%,-2.3%[59 µM],17.9%[57 µM],.,-14.8%,.
CCCCNc1ccc2c(c1)C1CC2CCN1C(=O)OCc1ccccc1 (stereo unspecified),.,.,-18.1%,5.3,25.1µM*,.
CS(=O)(=O)c1cccc(C(=O)Nc2cccc(S(=O)(=O)N3CCCC3)c2)c1,2.2%,?,13.9%,1.9,-7.5%,-1.7%
Cc1cccc(N2CCN(C(=O)c3ccc4c(c3)N(Cc3ccccc3)C(=O)c3ccccc3S4(=O)=O)CC2C)c1 (stereo unspecified),?,-37.5%[59 µM],5.5%,.,-34.3%,.
SMILES,BAZ2B inh,G9a inh,HP1b binding inh,PI5P4Ka inh,JMJD2A Tudor inh,L3MBTL1 block
COc1ccc2sc(-c3ccc(N(C)C)cc3)c(C#Cc3cncn3C)c2c1,.,.,-26.7%,92.4,22.4µM*,?
Cc1ccc(C)c(CSc2nc3ccncc3n2CC(=O)Nc2ccc(C)c(C)c2)c1,-3.2%,?,.,.,.,-7.9%
O=C(Nc1nc(-c2ccccn2)cs1)c1cc(S(=O)(=O)N2CCOCC2)ccc1F,22.4µM*,?,40.0%,?,79.4µM*,?
CCOc1cc(/C=C2/N=C(C)C(C(=O)OC)=C2O)ccc1O,-10.5%,44.7µM*,6.1%,0.0,-12.9%,-5.7%
COc1cc(OC)c2c(-c3ccccc3)cc(=O)oc2c1C(CC(=O)N1CCOCC1)c1ccc(N(C)C)cc1 (stereo unspecified),35.5µM*,-5.8%[12.7 µM],?,-3.5,31.6µM*,.
CCCCNC(=O)C(CC)Sc1nnc(-c2ccc(OC)c(OC)c2)c(-c2ccc(OC)c(OC)c2)n1 (stereo unspecified),-16.1%,1.7%[59 µM],5.3%,.,-23.0%,.
Cc1cc(CN(C)C(=O)CC2C(=O)NCCN2Cc2ccc(F)c(F)c2)on1 (stereo unspecified),3.4%,.,35.4%,-3.6,-18.5%,53.9%
Cc1cc(C(=O)CSc2nc3ccc(Cl)cc3[nH]2)c(C)n1CC1CCCO1 (stereo unspecified),?,44.7µM*,-24.2%,-14.3,?,.
CCn1cnc2cc([N+](=O)[O-])ccc21,-22.4%,-21.2%,21.5%,8.1,-7.6%,-1.4%
CCOc1ccc(NC(=O)CSC2=Nc3ccccc3C3=NC(Cc4ccccc4)C(=O)N23)cc1 (stereo unspecified),-6.6%,3.5%[59 µM],2.1%,.,-24.3%,.
COc1cc(C2C3=C(CC(C)(C)CC3=O)N(C)C3=C2C(=O)CC(C)(C)C3)ccc1O,-2.0%,.,18.6%,5.7,-1.4%,0.3%
COc1ccc(C2C(C(C)=O)=C(O)C(=O)N2c2cccnc2)c(OC)c1 (stereo unspecified),?,-2.6%[59 µM],16.1%,-4.3,25.1µM*,1.3%
O=C(NCc1noc2ccccc12)Nc1ccc(F)cc1F,9.1%,-1.7%[59 µM],53.6%,.,-3.2%,.
Cn1c(SCc2ccc(Br)cc2)nnc1-c1cccs1,.,?,12.3%,-1.8,-5.4%,-0.7%
COc1ccc(CNCCc2ccc([N+](=O)[O-])cc2)c(OC)c1OC,50.1µM*,-12.5%[0.501 µM],1.6%,0.2,79.4µM*,-4.2%[2.29 µM]
Cc1ccc(-c2cn3c(n2)SCC3)cc1,?,-8.7%,-22.7%,-2.6,-27.3%,.
Cc1ccc(OC(C)C(=O)N/N=C/c2ccccn2)cc1 (stereo unspecified),70.8µM*,1.41µM*,39.0%,-1.6,-9.4%,85.3%
